# From PMC7862700, “An all-to-all approach to the identification of sequence-specific readers for epigenetic DNA modifications on cytosine”
# Columns and labels:
# Assay in all cases: DAPPL (digital affinity profiling via proximity ligation, sequencing); 10 mM Tris-HCl pH 7.5, 50 mM NaCl, 1 mM DTT, 4% glycerol, room temperature, 30 min; GST-TFs on glutathione beads, 16-mer random dsDNA library, 0.1% formaldehyde crosslink after washing; high values mean tight binding
# FEV = molecular target: T1, FEV (Homo sapiens, UniProt Q99581 1-238); conditions: protein: recombinant; tags: N-terminal GST; dsDNA, one strand shown
# T1 sequence: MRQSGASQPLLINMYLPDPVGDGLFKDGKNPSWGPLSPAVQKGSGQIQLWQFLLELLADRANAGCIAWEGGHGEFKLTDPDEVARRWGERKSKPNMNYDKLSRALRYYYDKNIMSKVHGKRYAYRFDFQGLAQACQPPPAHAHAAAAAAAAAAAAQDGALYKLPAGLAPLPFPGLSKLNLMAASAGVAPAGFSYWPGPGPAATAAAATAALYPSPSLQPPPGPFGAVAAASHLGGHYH
# In short: (§1)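 Human transcription factors fused to GST were expressed in yeast, captured on glutathione beads, given DNA barcodes and pooled with a GST-only negative control. Pools were incubated with 200 nmole of a 16-mer random double-stranded DNA library in Tris/NaCl/DTT/glycerol buffer at room temperature for 30 min. They were then washed, crosslinked with 0.1% formaldehyde, proximity-ligated (BsaI/T4 ligase, 1 h, 37 °C), PCR-amplified and sequenced on an Illumina NextSeq500. Binding signal is each 6-mer's read frequency for a factor divided by its frequency for the GST control.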
# ETV5 = ETV5 (Homo sapiens, UniProt P41161 1-510); conditions: protein: recombinant; tags: N-terminal GST; dsDNA, one strand shown
# Sequence of ETV5 (P41161 whole entry): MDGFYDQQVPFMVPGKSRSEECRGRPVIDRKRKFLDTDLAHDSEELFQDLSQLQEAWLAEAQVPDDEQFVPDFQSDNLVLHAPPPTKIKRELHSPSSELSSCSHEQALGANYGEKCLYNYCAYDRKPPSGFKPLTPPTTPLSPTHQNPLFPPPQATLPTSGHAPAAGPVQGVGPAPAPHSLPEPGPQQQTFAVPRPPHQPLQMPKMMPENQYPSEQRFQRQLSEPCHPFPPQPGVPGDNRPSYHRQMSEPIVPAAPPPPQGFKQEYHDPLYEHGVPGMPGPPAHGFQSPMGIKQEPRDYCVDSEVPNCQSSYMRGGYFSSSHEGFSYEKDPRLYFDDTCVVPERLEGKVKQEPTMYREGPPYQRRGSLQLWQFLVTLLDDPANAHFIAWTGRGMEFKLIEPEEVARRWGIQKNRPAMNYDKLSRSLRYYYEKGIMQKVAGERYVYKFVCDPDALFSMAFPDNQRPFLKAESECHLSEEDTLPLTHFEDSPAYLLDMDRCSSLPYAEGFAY
# In short: as §1
# HSF1 = HSF1 (Homo sapiens, UniProt Q00613 1-529); conditions: protein: recombinant; tags: N-terminal GST; chain copies: 3; dsDNA, one strand shown
# Sequence of HSF1 (Q00613 whole entry): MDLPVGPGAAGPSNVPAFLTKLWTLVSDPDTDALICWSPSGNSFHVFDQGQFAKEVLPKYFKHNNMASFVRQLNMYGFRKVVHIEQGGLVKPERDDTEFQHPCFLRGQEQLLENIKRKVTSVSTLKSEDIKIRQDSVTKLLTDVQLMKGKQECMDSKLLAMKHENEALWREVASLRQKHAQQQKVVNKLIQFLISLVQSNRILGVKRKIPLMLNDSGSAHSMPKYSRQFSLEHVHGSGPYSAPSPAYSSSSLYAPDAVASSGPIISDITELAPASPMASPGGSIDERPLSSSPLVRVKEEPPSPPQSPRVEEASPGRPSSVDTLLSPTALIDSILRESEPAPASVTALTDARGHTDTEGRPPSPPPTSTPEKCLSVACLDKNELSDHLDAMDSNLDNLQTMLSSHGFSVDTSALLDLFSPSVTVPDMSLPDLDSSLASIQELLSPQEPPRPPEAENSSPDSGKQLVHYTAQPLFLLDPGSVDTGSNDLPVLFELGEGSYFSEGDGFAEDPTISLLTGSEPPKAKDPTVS
# In short: as §1
# SPIC = molecular target: T2, SPIC (Homo sapiens, UniProt Q8N5J4 1-248); conditions: protein: recombinant; tags: N-terminal GST; dsDNA, one strand shown
# T2 sequence: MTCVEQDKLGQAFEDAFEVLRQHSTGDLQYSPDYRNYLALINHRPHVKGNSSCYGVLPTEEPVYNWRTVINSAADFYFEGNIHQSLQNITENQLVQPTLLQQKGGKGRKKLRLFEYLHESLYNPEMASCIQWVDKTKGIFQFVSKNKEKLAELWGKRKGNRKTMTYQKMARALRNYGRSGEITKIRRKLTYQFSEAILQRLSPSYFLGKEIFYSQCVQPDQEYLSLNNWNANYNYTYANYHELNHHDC
# In short: as §1
# ELF4 = ELF4 (Homo sapiens, UniProt Q99607 1-663); conditions: protein: recombinant; tags: N-terminal GST; dsDNA, one strand shown
# Sequence of ELF4 (Q99607 whole entry): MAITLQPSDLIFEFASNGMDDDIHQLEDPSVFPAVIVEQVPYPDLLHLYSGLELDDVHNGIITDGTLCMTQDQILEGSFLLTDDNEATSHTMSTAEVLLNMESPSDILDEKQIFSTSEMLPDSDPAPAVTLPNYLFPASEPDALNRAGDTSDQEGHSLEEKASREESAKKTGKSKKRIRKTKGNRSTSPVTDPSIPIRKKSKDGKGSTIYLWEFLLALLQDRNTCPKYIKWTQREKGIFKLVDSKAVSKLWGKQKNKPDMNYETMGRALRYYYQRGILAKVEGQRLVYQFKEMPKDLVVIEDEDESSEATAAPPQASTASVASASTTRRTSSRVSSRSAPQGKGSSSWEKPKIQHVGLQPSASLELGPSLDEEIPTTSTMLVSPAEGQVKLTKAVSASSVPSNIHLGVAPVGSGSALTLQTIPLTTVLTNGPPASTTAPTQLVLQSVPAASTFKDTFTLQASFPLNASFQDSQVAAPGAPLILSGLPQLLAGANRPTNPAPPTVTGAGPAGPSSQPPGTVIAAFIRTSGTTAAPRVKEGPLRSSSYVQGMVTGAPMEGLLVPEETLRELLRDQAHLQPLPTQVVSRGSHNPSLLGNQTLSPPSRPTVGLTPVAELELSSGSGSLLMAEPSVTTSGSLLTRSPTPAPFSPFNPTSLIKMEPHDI
# In short: as §1
# ELK4 = molecular target: T3, ELK4 (Homo sapiens, UniProt P28324-2 1-405); conditions: protein: recombinant; tags: N-terminal GST; dsDNA, one strand shown
# T3 sequence: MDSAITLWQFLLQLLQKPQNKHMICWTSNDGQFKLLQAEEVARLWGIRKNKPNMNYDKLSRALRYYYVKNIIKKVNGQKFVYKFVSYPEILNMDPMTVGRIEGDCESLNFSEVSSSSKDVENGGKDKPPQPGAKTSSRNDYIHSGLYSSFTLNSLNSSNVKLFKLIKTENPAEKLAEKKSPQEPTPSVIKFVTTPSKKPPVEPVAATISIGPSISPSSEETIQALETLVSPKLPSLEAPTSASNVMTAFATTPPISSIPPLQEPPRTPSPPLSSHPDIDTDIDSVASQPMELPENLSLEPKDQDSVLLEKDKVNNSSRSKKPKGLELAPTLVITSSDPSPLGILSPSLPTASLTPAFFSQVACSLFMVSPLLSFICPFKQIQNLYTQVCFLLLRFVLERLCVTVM
# In short: as §1
# ETV2 = molecular target: T4, ETV2 (Homo sapiens, UniProt O00321 1-342); conditions: protein: recombinant; tags: N-terminal GST; dsDNA, one strand shown
# T4 sequence: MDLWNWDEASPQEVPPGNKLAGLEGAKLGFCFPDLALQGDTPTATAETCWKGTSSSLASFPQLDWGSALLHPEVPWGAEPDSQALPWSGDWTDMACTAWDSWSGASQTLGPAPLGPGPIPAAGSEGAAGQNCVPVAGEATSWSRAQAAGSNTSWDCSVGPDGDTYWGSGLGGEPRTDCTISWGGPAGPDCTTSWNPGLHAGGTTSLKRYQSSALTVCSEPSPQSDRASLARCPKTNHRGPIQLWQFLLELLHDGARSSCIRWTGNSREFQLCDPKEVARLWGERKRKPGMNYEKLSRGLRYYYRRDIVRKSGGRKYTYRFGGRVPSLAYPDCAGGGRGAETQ
# In short: as §1
# ELF3 = molecular target: T5, ELF3 (Homo sapiens, UniProt P78545 1-371); conditions: protein: recombinant; tags: N-terminal GST; dsDNA, one strand shown
# T5 sequence: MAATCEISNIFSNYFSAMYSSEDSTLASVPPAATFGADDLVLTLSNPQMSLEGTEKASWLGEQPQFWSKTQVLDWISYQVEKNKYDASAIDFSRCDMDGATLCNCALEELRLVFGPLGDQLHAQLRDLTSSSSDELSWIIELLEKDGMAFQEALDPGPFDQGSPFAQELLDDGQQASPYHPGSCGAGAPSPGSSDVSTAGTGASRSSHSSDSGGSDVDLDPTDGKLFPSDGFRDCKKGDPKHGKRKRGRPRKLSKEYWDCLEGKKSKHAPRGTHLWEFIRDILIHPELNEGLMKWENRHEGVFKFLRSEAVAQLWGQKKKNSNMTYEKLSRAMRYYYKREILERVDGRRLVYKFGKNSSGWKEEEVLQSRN
# In short: as §1
# CRX = CRX (Homo sapiens, UniProt O43186 1-299); conditions: protein: recombinant; tags: N-terminal GST; dsDNA, one strand shown
# Sequence of CRX (O43186 whole entry): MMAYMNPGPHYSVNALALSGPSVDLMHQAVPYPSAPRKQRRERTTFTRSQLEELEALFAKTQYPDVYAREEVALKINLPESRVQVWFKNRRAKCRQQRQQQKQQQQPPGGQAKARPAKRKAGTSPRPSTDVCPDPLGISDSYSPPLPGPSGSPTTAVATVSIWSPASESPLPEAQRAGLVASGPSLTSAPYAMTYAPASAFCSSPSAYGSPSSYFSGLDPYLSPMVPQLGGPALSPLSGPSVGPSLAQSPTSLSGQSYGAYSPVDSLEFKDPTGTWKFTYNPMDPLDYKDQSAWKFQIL
# In short: as §1
# ETV1 = ETV1 (Homo sapiens, UniProt P50549 1-477); conditions: protein: recombinant; tags: N-terminal GST; dsDNA, one strand shown
# Sequence of ETV1 (P50549 whole entry): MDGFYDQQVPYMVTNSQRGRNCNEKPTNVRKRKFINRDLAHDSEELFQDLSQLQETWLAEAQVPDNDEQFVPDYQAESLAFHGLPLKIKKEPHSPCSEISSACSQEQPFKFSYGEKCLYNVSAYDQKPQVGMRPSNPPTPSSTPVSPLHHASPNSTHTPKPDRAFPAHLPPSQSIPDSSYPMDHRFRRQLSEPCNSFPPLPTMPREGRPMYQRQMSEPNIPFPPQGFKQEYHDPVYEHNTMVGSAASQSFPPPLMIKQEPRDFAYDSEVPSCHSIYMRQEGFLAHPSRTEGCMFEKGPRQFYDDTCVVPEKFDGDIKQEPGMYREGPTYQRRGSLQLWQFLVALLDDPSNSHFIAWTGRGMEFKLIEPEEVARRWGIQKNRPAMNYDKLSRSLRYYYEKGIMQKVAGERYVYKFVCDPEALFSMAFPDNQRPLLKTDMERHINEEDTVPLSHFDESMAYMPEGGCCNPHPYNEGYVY
# In short: as §1
# ERF = molecular target: T6, ERF (Homo sapiens, UniProt P50548 1-548); conditions: protein: recombinant; tags: N-terminal GST; dsDNA, one strand shown
# T6 sequence: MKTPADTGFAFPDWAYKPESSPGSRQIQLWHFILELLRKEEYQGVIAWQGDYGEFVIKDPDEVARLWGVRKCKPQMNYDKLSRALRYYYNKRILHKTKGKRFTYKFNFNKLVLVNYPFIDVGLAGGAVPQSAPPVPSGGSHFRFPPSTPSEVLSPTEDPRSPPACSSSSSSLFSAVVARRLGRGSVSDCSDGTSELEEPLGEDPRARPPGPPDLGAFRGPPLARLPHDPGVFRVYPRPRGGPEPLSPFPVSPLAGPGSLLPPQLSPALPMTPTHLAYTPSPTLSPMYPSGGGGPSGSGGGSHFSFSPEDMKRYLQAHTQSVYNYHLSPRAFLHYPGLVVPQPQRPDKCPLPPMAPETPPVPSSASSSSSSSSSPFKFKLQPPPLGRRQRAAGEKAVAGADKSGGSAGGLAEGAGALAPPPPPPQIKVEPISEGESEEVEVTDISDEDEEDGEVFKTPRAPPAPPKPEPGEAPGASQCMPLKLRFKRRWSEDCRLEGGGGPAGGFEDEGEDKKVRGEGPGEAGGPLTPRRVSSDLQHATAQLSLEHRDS
# In short: as §1
# ETV3L = molecular target: T7, ETV3L (Homo sapiens, UniProt Q6ZN32 1-361); conditions: protein: recombinant; tags: N-terminal GST; dsDNA, one strand shown
# T7 sequence: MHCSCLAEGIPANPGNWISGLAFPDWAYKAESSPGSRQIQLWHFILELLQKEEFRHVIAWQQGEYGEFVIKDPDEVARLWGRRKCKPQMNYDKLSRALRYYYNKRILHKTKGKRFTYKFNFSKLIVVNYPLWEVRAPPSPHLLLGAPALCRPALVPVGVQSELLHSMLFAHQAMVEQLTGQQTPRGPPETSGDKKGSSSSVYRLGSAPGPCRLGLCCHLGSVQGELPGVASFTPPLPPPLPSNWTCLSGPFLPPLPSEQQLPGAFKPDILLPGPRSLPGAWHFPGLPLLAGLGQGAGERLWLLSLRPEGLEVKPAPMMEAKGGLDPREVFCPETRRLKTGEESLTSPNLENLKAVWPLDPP
# In short: as §1
# ETS2 = molecular target: T8, ETS2 (Homo sapiens, UniProt P15036 1-469); conditions: protein: recombinant; tags: N-terminal GST; dsDNA, one strand shown
# T8 sequence: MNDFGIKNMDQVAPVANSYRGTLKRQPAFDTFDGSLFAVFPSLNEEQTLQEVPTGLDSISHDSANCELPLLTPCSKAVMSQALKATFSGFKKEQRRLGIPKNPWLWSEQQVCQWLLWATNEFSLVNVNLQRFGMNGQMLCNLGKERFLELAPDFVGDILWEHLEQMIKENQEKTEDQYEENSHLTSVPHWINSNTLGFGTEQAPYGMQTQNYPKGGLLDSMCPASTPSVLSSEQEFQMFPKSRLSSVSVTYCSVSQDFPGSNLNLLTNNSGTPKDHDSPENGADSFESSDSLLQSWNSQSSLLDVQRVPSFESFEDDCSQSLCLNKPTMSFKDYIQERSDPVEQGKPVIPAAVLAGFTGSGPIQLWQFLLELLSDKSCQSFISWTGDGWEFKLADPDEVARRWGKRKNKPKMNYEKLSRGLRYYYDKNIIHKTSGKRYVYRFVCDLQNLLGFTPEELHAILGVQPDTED
# In short: as §1
# SPDEF = molecular target: T9, SPDEF (Homo sapiens, UniProt O95238 1-335); conditions: protein: recombinant; tags: N-terminal GST; dsDNA, one strand shown
# T9 sequence: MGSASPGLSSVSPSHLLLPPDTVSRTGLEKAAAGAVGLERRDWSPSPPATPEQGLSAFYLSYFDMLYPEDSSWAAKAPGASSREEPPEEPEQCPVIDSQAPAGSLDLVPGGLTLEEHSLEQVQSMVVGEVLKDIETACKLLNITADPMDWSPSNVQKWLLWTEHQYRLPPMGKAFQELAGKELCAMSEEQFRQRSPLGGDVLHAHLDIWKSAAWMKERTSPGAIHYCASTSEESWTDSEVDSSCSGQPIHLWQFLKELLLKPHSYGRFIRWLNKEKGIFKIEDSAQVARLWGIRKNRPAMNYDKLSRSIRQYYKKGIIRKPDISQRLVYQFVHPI
# In short: as §1
# ETV7 = molecular target: T10, ETV7 (Homo sapiens, UniProt Q9Y603 1-341); conditions: protein: recombinant; tags: N-terminal GST; dsDNA, one strand shown
# T10 sequence: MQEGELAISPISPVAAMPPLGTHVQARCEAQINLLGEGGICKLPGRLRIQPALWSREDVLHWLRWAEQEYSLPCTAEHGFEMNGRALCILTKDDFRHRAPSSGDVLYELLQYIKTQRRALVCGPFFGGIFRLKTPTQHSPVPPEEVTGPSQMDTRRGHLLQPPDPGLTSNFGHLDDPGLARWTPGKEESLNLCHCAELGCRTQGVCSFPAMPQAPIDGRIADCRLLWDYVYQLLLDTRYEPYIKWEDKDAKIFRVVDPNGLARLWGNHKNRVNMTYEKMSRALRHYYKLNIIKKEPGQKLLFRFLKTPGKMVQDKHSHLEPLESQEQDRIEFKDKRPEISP
# In short: as §1
# ELF5 = molecular target: T11, ELF5 (Homo sapiens, UniProt Q9UKW6-2 1-255); conditions: protein: recombinant; tags: N-terminal GST; dsDNA, one strand shown
# T11 sequence: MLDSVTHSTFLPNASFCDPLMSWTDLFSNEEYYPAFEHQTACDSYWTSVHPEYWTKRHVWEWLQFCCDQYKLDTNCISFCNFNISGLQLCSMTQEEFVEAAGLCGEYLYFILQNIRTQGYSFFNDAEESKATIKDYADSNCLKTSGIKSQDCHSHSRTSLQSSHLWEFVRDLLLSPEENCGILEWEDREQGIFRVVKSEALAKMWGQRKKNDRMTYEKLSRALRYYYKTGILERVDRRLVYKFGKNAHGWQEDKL
# In short: as §1
# ETV3 = molecular target: T12, ETV3 (Homo sapiens, UniProt P41162-2 1-143); conditions: protein: recombinant; tags: N-terminal GST; dsDNA, one strand shown
# T12 sequence: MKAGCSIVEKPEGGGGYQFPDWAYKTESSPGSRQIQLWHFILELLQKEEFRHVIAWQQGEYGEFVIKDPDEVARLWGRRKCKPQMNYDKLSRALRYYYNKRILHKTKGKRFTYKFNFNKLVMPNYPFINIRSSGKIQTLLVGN
# In short: as §1
# ETV6 = ETV6 (Homo sapiens, UniProt P41212 1-452); conditions: protein: recombinant; tags: N-terminal GST; dsDNA, one strand shown
# Sequence of ETV6 (P41212 whole entry): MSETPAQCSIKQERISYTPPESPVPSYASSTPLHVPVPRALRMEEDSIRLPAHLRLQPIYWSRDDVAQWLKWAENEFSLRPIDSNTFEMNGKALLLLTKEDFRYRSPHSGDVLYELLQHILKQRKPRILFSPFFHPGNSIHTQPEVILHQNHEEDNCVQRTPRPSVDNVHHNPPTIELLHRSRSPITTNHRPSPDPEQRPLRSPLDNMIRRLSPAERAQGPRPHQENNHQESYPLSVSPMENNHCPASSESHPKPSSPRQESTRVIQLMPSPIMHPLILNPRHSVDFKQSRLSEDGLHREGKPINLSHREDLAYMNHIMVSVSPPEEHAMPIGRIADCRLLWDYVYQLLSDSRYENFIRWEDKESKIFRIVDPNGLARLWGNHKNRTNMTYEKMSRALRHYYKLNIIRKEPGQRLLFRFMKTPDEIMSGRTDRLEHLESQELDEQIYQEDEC
# In short: as §1
sequence,measurement,setting,value
ACCTGC,binding signal,FEV,"1.5 fold enrichment (6-mer frequency, TF over GST control)"
same,binding signal,ETV5,"1.53 fold enrichment (6-mer frequency, TF over GST control)"
same,binding signal,HSF1,"1.27 fold enrichment (6-mer frequency, TF over GST control)"
same,binding signal,SPIC,"1.22 fold enrichment (6-mer frequency, TF over GST control)"
same,binding signal,ELF4,"1.47 fold enrichment (6-mer frequency, TF over GST control)"
same,binding signal,ELK4,"1.59 fold enrichment (6-mer frequency, TF over GST control)"
same,binding signal,ETV2,"1.39 fold enrichment (6-mer frequency, TF over GST control)"
same,binding signal,ELF3,"1.65 fold enrichment (6-mer frequency, TF over GST control)"
same,binding signal,CRX,"1.22 fold enrichment (6-mer frequency, TF over GST control)"
same,binding signal,ETV1,"1.57 fold enrichment (6-mer frequency, TF over GST control)"
same,binding signal,ERF,"1.35 fold enrichment (6-mer frequency, TF over GST control)"
same,binding signal,ETV3L,"1.42 fold enrichment (6-mer frequency, TF over GST control)"
same,binding signal,ETS2,"1.5 fold enrichment (6-mer frequency, TF over GST control)"
same,binding signal,SPDEF,"1.4 fold enrichment (6-mer frequency, TF over GST control)"
same,binding signal,ETV7,"1.48 fold enrichment (6-mer frequency, TF over GST control)"
same,binding signal,ELF5,"1.39 fold enrichment (6-mer frequency, TF over GST control)"
same,binding signal,ETV3,"1.44 fold enrichment (6-mer frequency, TF over GST control)"
same,binding signal,ETV6,"1.66 fold enrichment (6-mer frequency, TF over GST control)"
